Here are results for 23 compounds from PubChem BioAssay (EPA / NIEHS).

Inconclusive results are not listed. The source made the active and inactive calls. The calls were made as follows: active = hit-call score of the fitted dose curve at least 0.9, where 1 is the maximum; inconclusive = response in the unintended direction; inactive = score below 0.9.

Sequence of Retinoic acid receptor alpha (Homo sapiens) (P10276 whole entry, looked up): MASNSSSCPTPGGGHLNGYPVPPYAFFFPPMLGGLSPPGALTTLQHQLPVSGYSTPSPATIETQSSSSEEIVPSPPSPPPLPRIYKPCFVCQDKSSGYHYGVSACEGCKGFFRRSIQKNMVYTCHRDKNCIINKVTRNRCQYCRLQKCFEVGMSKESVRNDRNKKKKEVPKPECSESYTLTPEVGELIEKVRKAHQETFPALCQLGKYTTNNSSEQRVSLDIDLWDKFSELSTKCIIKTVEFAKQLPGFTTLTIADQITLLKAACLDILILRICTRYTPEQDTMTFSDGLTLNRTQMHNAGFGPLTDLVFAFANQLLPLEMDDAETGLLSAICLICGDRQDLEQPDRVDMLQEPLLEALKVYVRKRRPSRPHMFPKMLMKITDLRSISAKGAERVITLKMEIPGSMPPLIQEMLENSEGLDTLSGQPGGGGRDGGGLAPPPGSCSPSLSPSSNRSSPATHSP

The target in one assay is Estrogen receptor beta (Homo sapiens) (UniProt Q92731). The experiment in a line: OT_ER_ERbERb_0480: Odyssey Thera (OT) 8-hour HEK293T Protein-Complementation Assay for Estrogen Receptor-beta/-beta Homodimer (AID 2283357).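 Also: active means signal gain over DMSO baseline.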 The method in brief: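 Homodimerization of ER-beta LBD measured by protein-fragment complementation in HEK293T; 8 h dosing; fixed, Draq5 counterstain; fluorescence intensity gain over DMSO baseline, positive fitting direction; laser scanning cytometry.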
Sequence of Estrogen receptor beta (Homo sapiens) (Q92731 whole entry, looked up, the tested form may be a part): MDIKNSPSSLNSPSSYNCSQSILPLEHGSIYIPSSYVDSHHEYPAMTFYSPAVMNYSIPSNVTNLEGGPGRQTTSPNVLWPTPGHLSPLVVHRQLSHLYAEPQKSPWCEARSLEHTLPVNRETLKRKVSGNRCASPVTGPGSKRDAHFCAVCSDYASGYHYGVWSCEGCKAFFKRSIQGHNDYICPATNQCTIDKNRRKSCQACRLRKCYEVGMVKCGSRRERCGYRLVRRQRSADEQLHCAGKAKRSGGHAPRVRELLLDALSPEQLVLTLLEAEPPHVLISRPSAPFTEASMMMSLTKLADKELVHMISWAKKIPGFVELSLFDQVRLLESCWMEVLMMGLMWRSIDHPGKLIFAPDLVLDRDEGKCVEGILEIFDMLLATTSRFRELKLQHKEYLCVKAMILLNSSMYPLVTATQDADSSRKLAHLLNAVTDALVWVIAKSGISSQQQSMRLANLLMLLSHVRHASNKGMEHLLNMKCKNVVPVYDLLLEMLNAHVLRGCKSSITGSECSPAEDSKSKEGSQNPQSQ
`CC(C)(C)C1CCC(=O)CC1`: the compound was called inactive. Same read-out and setting: the same measure for `CCCCCC(=O)OCC`: “inactive”; for `CCCCC(C=O)CC` (configuration not stated): “inactive”; for `O=C(O)c1ccc2c(c1)C(=O)OC2=O`: “inactive”. Same read-out and setting: under `CCCC(CC)c1ccccc1` (configuration not stated) stands “inactive”; under `NC(=O)Nc1ccccc1`, “inactive”; under `C=CCOC(=O)c1ccc(C(=O)OCC=C)c(C(=O)OCC=C)c1`, “inactive”. On to `c1ccc(Nc2cccc3ccccc23)cc1`, for which the AC50 was 29.1 µM (active). In the case of `Nc1ccc(C(=O)O)cc1`, the compound was classed as inactive. In the case of `O=C(Nc1ccccc1)c1cc(Cl)ccc1O`, the outcome was inactive. Consider `CC(C)c1cc(C(C)C)cc(C(C)C)c1`, for which the call was inactive. Still for that read-out and setting: under `C1CNCCN1` stands “inactive”. `CCCCCCCCCCCCc1ccc(O)cc1`: the AC50 was 0.853 µM (active). On to `CCCC=C(C=O)CC`, for which the compound was classed as inactive. Still for that read-out and setting: the same measure for `CCCCCCCCCC(C)=O`: “inactive”. On to `CCCCNC(=S)NCCCC`, for which the compound was called inactive. For `Oc1ccccc1Cc1ccccc1O`, the AC50 is 31.6 µM (active). For the compound `CC1(C)[C@@H]2CC[C@@]1(C)C(=O)C2`, the compound was called inactive.

For `CC1=CCC2CC1C2(C)C` (configuration not stated), the call was inactive.

Another assay has as its target Retinoic acid receptor alpha (Homo sapiens) (UniProt P10276). Kind of assay: NVS_NR_hRAR_Antagonist: NovaScreen (NVS) Nuclear Receptor Binding Assay for human Retinoic Acid Alpha Receptor Antagonism (RAR) (AID 2283358). The procedure, abridged: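 Read-out: time-resolved FRET binding signal, 2 h post-dose, cell-free extracted protein. Antagonism scored as signal loss versus DMSO negative control. Primary single-concentration screen at 25 uM in duplicate; concentration series for actives.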
`NC(=O)Nc1ccccc1`: the result was inactive. On to `O=c1c(O)c(-c2ccc(O)cc2O)oc2cc(O)cc(O)c12`, for which the AC50 was 6.95 µM (active). With `Nc1ccc(C(=O)O)cc1`, the call was inactive. In the case of `CCCCC/C=C\C/C=C\CCCCCCCC(=O)O`, the result was inactive.

The next assay deals with human Peroxisome Proliferator-activated Receptor alpha (PPARa), PPARA (gene 5465) (UniProt Q07869). Kind of assay: NVS_NR_hPPARa: NovaScreen (NVS) Nuclear Receptor Binding Assay for human Peroxisome Proliferator-activated Receptor alpha (PPARa) (AID 2283359).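 Also: activity means loss of TR-FRET signal versus DMSO baseline.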 The procedure, abridged: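 TR-FRET signal measured at 1 h post-dosing; loss-of-signal versus DMSO negative control taken as activity. Extracted gene-protein, cell-free format. Initial single-point duplicates at 25 uM, then concentration-response retests.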
Sequence of human Peroxisome Proliferator-activated Receptor alpha (PPARa), PPARA (gene 5465) (Q07869 whole entry, looked up): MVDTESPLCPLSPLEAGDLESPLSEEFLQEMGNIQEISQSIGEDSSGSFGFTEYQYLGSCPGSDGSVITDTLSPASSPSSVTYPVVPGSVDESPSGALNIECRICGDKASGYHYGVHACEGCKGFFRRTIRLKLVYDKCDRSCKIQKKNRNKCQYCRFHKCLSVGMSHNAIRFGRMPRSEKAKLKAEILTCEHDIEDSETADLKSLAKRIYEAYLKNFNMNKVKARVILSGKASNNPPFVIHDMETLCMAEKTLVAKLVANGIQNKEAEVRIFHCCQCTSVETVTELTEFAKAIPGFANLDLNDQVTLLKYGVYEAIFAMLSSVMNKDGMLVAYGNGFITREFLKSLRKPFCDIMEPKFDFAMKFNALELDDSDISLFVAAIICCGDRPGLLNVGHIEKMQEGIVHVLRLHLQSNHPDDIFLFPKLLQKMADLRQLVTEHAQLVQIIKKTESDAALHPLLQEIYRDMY
With `CCCC(CC)c1ccccc1` (configuration not stated), the call was inactive.

`CCCCC/C=C\C/C=C\CCCCCCCC(=O)O`: the AC50 is 13.1 µM (active). Regarding `CCCCCCO`, the outcome was inactive. In the case of `CCCCCC[C@@H](O)C/C=C\CCCCCCCC(=O)OCC(O)CO` (some centres not stated), the AC50 is 15.5 µM (active).

What is called AC50 is the concentration at which the activity in the assay is half-maximal.
